# Assay results taken from PubChem BioAssay (EPA / NIEHS).
# Values joined by “and” are separate entries in the source; they are usually repeats but may differ in a detail not shown here. Identical values can stand only once. Active and inactive are the calls of the source. How the source made its calls: active means hit-call score of the fitted dose curve at least 0.9, where 1 is the maximum; inactive means score below 0.9.
# Read-out: Monocyte Chemoattractant Protein-1 (MCP1), CCL2 (gene 6347)
# Assay: BSK_IMphg_MCP1: BioMAP Diversity Plus: IMphg Assay for Monocyte Chemoattractant Protein-1 (MCP1) Biomarker Activity (AID 2284253)
# Details: primary human endothelial cells with macrophages
# Procedure: BSK_IMphg is a cell-based, multiplexed-readout assay that uses venular endothelial cells and macrophages, a human vascular primary cell, with measurements taken at 24 hours after chemical dosing in a microplate: 96-well plate.BSK_IMphg_MCP1 is an assay component measured in the BSK_IMphg assay. It measures MCP-1 antibody related to regulation of gene expression using ELISA technology.Data from the assay component BSK_IMphg_MCP1 was analyzed at the endpoint, BSK_IMphg_MCP1, in the positive analysis fitting direction relative to DMSO as the negative control and baseline of activity. Using a type of binding reporter, gain or loss-of-signal activity can be used to understand protein changes. To generalize the intended target to other relatable targets, this assay endpoint is annotated to the 'cytokine' intended target family, where the subfamily is 'chemotactic factor'.
# The levels of cell surface (or secreted, indicated by the prefix "s") biomarker endpoints were measured by ELISA. Overt cytotoxicity to cells in confluent adherent cultures (all systems other than the BT system) was assessed by measuring total protein levels using sulforhodamine B (SRB) staining in parallel cultures at the time of biomarker measurements, indicated as SRB endpoints. For proliferation assays for adherent cell types, individual cell types are cultured at sub-confluence and relative cell numbers quantified by SRB staining at time points optimized for each system (48 h: 3C and CASM3C systems; 72 h: BT and HDF3CGF systems; 96 h: SAg system). SRB was performed by staining cells with 0.1% SRB after fixation with 10% TCA and reading wells at 560 nm.Viability and proliferation of PBMC (T cells) was quantified by Alamar Blue reduction for the SAg and BT systems. […] Then, Alamar Blue (20 uL/well) (Invitrogen, Cat DAL1100) was added for 6 h, and the plates were read with a fluorescence microplate reader at 546/580 nm (excitation/emission). […] Plates were read after 6 h.
row,SMILES,outcome
1,O=C(O)C(F)(F)C(F)(F)C(F)(F)C(F)(F)C(F)(F)C(F)(F)C(F)(F)C(F)(F)C(F)(F)C(F)(F)F,inactive
2,O=C(O)C(F)(F)C(F)(F)C(F)(F)C(F)(F)C(F)(F)C(F)(F)F,inactive
3,O=C(O)CCC(F)(C(F)(F)F)C(F)(F)F,inactive

# Read-out: Interleukin-8 (IL8), CXCL8 (gene 3576)
# Assay: BSK_KF3CT_IL8: BioMAP Diversity Plus: KF3CT Assay for Interleukin-8 (IL8) Biomarker Activity (AID 2284254)
# Details: primary human keratinocytes with fibroblasts
# In short: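 ELISA detection of IL-8 from a human skin co-culture, keratinocytes with foreskin fibroblasts, at 24 h following chemical exposure, with gain of signal scored against DMSO controls.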
SMILES,AC50,outcome
O=C(O)C(F)(F)C(F)(F)C(F)(F)C(F)(F)C(F)(F)C(F)(F)C(F)(F)C(F)(F)C(F)(F)C(F)(F)F,3.33 µM (active) and 5.2 µM (active),–
COC(=O)Cc1ccccc1,–,inactive
CC(=O)OC(c1ccccc1)C(Cl)(Cl)Cl (configuration not stated),–,inactive
O=C(O)C(F)(F)C(F)(F)C(F)(F)C(F)(F)C(F)(F)C(F)(F)F,–,inactive
O=C(O)CCC(F)(C(F)(F)F)C(F)(F)F,–,inactive

# Read-out: Macrophage Inflammatory Protein-1 Alpha (MIP1a), CCL3 (gene 6348)
# Assay: BSK_IMphg_MIP1a: BioMAP Diversity Plus: IMphg Assay for Macrophage Inflammatory Protein-1 Alpha (MIP1a) Biomarker Activity (AID 2284255)
# Details: primary human endothelial cells with macrophages
# In short: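 Co-culture of human venular endothelial cells and macrophages exposed to compounds for 24 h; MIP-1a measured by ELISA relative to DMSO. Cytotoxicity assessed in parallel cultures by sulforhodamine B total-protein staining at 560 nm.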
row,SMILES,outcome
1,O=C(O)C(F)(F)C(F)(F)C(F)(F)C(F)(F)C(F)(F)C(F)(F)C(F)(F)C(F)(F)C(F)(F)C(F)(F)F,inactive
2,O=C(O)C(F)(F)C(F)(F)C(F)(F)C(F)(F)C(F)(F)C(F)(F)F,inactive
3,O=C(O)CCC(F)(C(F)(F)F)C(F)(F)F,inactive

# Read-out: Plasminogen activator inhibitor-1 (PAI1), SERPINE1 (gene 5054)
# Assay: BSK_MyoF_PAI1: BioMAP Diversity Plus: MyoF Assay for Plasminogen activator inhibitor-1 (PAI1) Biomarker Activity (AID 2284256);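 on outcome: PAI-1 protein level measured by ELISA in fibroblast cultures; PAI-1 read 24 h after compound addition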
# Details: primary human lung fibroblasts
# In short: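 Activity reflects increased PAI-1, determined by ELISA and compared with DMSO, in human lung fibroblasts treated for 24 h.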
SMILES,outcome,AC50
CC(C)c1ccc(CO)cc1,inactive,–
COC[C@H](C)N(C(=O)CCl)c1c(C)csc1C,inactive,–
O=C(O)C(F)(F)C(F)(F)C(F)(F)C(F)(F)C(F)(F)C(F)(F)C(F)(F)C(F)(F)C(F)(F)C(F)(F)F,–,5.52 µM (active) and 6.52 µM (active)
CCCCC(CC)CO[N+](=O)[O-] (configuration not stated),inactive,–
CCOC(=O)/C=C(C)/C=C/C[C@@H](C)CCCC(C)C,–,32.3 µM (active)
CC(C)CCCCCCOC(=O)c1ccccc1C(=O)OCCCCCCC(C)C,inactive,–
Nc1ncc([N+](=O)[O-])s1,inactive,–
O=Cc1cccc(Oc2ccccc2)c1,inactive,–
CCSC(C)CC1CC(=O)C(C(CC)=NOC/C=C/Cl)=C(O)C1 (configuration not stated),inactive,–
COP(=S)(OC)Oc1ccc(Sc2ccc(OP(=S)(OC)OC)cc2)cc1,inactive,–
BrCCBr,inactive,–
Nc1ccc(-c2ccc(N)c(Cl)c2)cc1Cl,inactive,–
CC1(C)Cc2cccc(O)c2O1,inactive,–
CC(=O)C(Cl)C(=O)N(C)C (configuration not stated),inactive,–
CCOP(=S)(OCC)SCCS(=O)(=O)CC,inactive,–
Nc1cccc2ccccc12,inactive,–
CCNc1nc(NC(C)(C)C)nc(SC)n1,inactive,–
O=C(OC1CCCCC1)c1ccccc1C(=O)OC1CCCCC1,–,20.9 µM (active)

SMILES,outcome,AC50
NC(=S)Nc1ccccc1,inactive,–
C(=NC1CCCCC1)=NC1CCCCC1,–,7.53 µM (active)
Oc1ccc(-c2ccccc2)cc1,inactive,–
OCc1ccco1,inactive,–
O=S(=O)(c1ccc(Cl)cc1)c1ccc(Cl)cc1,inactive,–
COc1cc(OC)nc(NC(=O)NS(=O)(=O)c2ncccc2C(=O)N(C)C)n1,inactive,–
COP(=S)(OC)Oc1ccc(S(=O)(=O)N(C)C)cc1,inactive,–
CCCCCCCCC(=O)NCc1ccc(O)c(OC)c1,inactive,–
O=C(O)C(F)(F)C(F)(F)C(F)(F)C(F)(F)C(F)(F)C(F)(F)F,inactive,–
O=C(O)CCC(F)(C(F)(F)F)C(F)(F)F,inactive,–
COP(=S)(OC)Oc1cc(Cl)c(Cl)cc1Cl,inactive,–
ClC(Cl)=C(Cl)C(Cl)=C(Cl)Cl,inactive,–
ClC1=C(Cl)[C@]2(Cl)[C@H]3[C@H]([C@H]4C=C[C@H]3C4)[C@@]1(Cl)C2(Cl)Cl,inactive,–
Oc1c(I)cc(I)cc1I,inactive,–
COP(=S)(OC)Oc1c(Cl)cc(C)cc1Cl,inactive,–
O=[N+]([O-])c1ccc2c3c(cccc13)CC2,inactive,–
CCOP(=S)(OCC)Oc1ccc(S(C)=O)cc1 (configuration not stated),inactive,–
COC(=O)c1sccc1S(=O)(=O)NC(=O)Nc1nc(C)nc(OC)n1,inactive,–
